# Test results from PubChem BioAssay (NCI).
# This is part of a sample that, as a whole, favours compounds with a hit. Of some 83,000 tested, about 20% had one in any assay.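 Cell lines were cultured in 96-well plates, exposed to a single compound concentration, and assessed for percent growth 48 hours later.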 Values without a mark were called inactive. Calls of active or inactive are those of the source. The calls were made as follows: active = growth percent below 10; inactive = the rest.
# Assays:
# Assay in all cases: NCI-60 one-dose screen, 48 h (100 = growth as untreated, 0 = no growth, -100 = all killed)
# Conditions in all cases: 10 µM unless noted
# DU-145 prostate = system: DU-145 prostate
# K-562 leukemia = system: K-562 leukemia
# MDA-MB-231 breast = system: MDA-MB-231 breast
# RXF 393 renal = system: RXF 393 renal
# SF-268 CNS = system: SF-268 CNS
# SF-295 CNS = system: SF-295 CNS
# SF-539 CNS = system: SF-539 CNS
# UACC-257 melanoma = system: UACC-257 melanoma
# M14 melanoma = system: M14 melanoma
# HCT-15 colon = system: HCT-15 colon
# HT29 colon = system: HT29 colon
# SNB-75 CNS = system: SNB-75 CNS
# SNB-19 CNS = system: SNB-19 CNS
# U251 CNS = system: U251 CNS
# PC-3 prostate = system: PC-3 prostate
# SK-MEL-5 melanoma = system: SK-MEL-5 melanoma
# UACC-62 melanoma = system: UACC-62 melanoma
# SK-MEL-28 melanoma = system: SK-MEL-28 melanoma
# LOX IMVI melanoma = system: LOX IMVI melanoma
Compound,growth (DU-145 prostate),growth (K-562 leukemia),growth (MDA-MB-231 breast),growth (RXF 393 renal),growth (SF-268 CNS),growth (SF-295 CNS),growth (SF-539 CNS),growth (UACC-257 melanoma),growth (M14 melanoma),growth (HCT-15 colon),growth (HT29 colon),growth (SNB-75 CNS),growth (SNB-19 CNS),growth (U251 CNS),growth (PC-3 prostate),growth (SK-MEL-5 melanoma),growth (UACC-62 melanoma),growth (SK-MEL-28 melanoma),growth (LOX IMVI melanoma)
C(=C\c1c[nH]c2ccccc12)/c1ccc2ccccc2n1,92.7%,51.9%,56.4%,92.1%,71.4%,81.4%,87.9%,90.2%,82.2%,53.9%,33.4%,81.1%,84.4%,59.7%,59.3%,96%,86.8%,107%,–
Cc1cccc2c1NC(=O)[C@@]21[C@H](C(=O)c2ccccc2)[C@]2(C(=O)Nc3ccccc32)[C@H]2CCCN21,40% [100 µM],30.4% [100 µM],14.5% [100 µM],-23.9% [100 µM] (active),34.3% [100 µM],23.7% [100 µM],6.13% [100 µM] (active),–,46.1% [100 µM],9.8% [100 µM] (active),3.18% [100 µM] (active),-25.4% [100 µM] (active),-5.94% [100 µM] (active),1.7% [100 µM] (active),21.7% [100 µM],31% [100 µM],22.5% [100 µM],46.4% [100 µM],–
COc1cnc2c(c1)C(=O)c1c-2n(CCCN2CCN(CCO)CC2)c(=O)c2cc([N+](=O)[O-])ccc12,43.3%,-26.6% (active),-35.8% (active),74.3%,31%,29.2%,57.5%,–,18.2%,-26.3% (active),-85.7% (active),73.1%,-1.88% (active),-84.2% (active),44.4%,53.9%,37.8%,102%,–
CC(=O)O[C@H]1CC[C@@]2(C)[C@@H](CC[C@@H]3[C@@H]2CC(=O)[C@@]2(C)[C@H]3C[C@@H](C3CCCC3=O)[C@@H]2C(C)=O)C1 (stereo partly specified),117%,105%,98.8%,132%,112%,112%,105%,109%,97.8%,106%,95.6%,97.4%,94.2%,102%,93.1%,108%,91.6%,113%,–
COc1ccc(-c2n/c(=C\c3c(O)[nH]c4ccc(OC)cc34)cc3c2=Nc2ccccc2-3)cc1,-2.21% (active),-32.8% (active),39%,–,-33.3% (active),–,-48% (active),83.6%,-40.5% (active),0.939% (active),-47.4% (active),30.4%,38.4%,-79.3% (active),75.8%,18.5%,-56.4% (active),-89.9% (active),27.4%
Cc1ccc2[nH]cc(-c3nc(-c4cn(C)c5ncccc45)cs3)c2c1,97.7%,59.4%,83.4%,100%,97%,77.9%,93.8%,94%,80%,83%,74.6%,85%,109%,94.8%,57%,76.9%,79.3%,90.6%,–
Cn1c2c(c3ccc(Cl)cc31)-n1cccc1C2=O,88.6%,107%,87.5%,91.8%,92.3%,105%,94.7%,106%,109%,83.5%,70.8%,87.5%,85.5%,89.3%,101%,98.4%,89.8%,109%,–
O=C(NC1=CC(=O)c2ccccc2C1=O)c1ccccc1,63.4%,-0.828% (active),16.9%,35.3%,39.3%,4.13% (active),10.5%,-4.63% (active),33.9%,29.1%,71.2%,34%,36.3%,21.1%,16.6%,0.587% (active),15%,52.3%,–
